Experimental findings from ChEMBL document CHEMBL3988442, “University of Dundee, Small-Polar-MMV Screening Library” (2021) are described below.

Screen size: about 48,000 compounds; about 13,000 (27%) showed an effect of 50% or more. The list shows a part of the results.

The assay has as its system Wolbachia pipientis. Put plainly: Anti-Wolbachia Cell-Based Screen. It counts as functional. More on the design: scale not given: in the data most compounds retested in dose-response had high values. Conditions: 5 µM.
Take `CCC(=O)NC1CCCN(Cc2ccc(NC(C)=O)cc2)C1` (stereo not drawn): the “Percent Effect” value is 21.19%.

On to `CCS(=O)(=O)NCCNC(=O)c1cc(Cl)c2c(c1)OCCCO2`, for which the “Percent Effect” value is listed as 12.52%.

Take `Cc1cc(C)cc(C(C)NC(=O)c2ccc(CS(C)(=O)=O)o2)c1` (stereo not drawn): the “Percent Effect” value was -2.298%.

Regarding `COCc1ccc(C(=O)N2CCN(CC=C(C)C)[C@@H]3CS(=O)(=O)C[C@@H]32)o1`, the “Percent Effect” value was -1.241%.

On to `COC(=O)CCN(CC1CCCO1)C(=O)CCc1ccc(OC)cc1` (stereo not drawn), for which the “Percent Effect” value was -1.307%.

As to `Cc1nc(N(C)C)ncc1C(=O)NCCc1csc(-c2ccncc2)n1`, the “Percent Effect” value is recorded as 10.36%.

Regarding `Cc1c(NCCOCC(F)(F)F)cccc1C(=O)N1CCCC1`, the “Percent Effect” value was 1.47%.

As to `CC(=O)N1CC[C@H]2OCC[C@@]2(C(=O)NCc2cnc(C)cn2)C1`, the “Percent Effect” value was 98.12%.

For `CSCCC(=O)N1CCCN(c2ccccc2C)CC1`, the “Percent Effect” value was determined as -1.705%.

Regarding `CC(C)(C)n1ncc2c(=O)n(CC(=O)NCc3ccccc3Cl)cnc21`, the “Percent Effect” value is 3.164%.

For the compound `Cc1nn(CCO)c(C)c1CNC1CCOc2ccccc21.Cl` (stereo not drawn), the “Percent Effect” value is -2.726%.

For the compound `CNC(=O)c1cc(-n2ccnc2-c2cnc(N(C)C)nc2)ccc1OC`, the “Percent Effect” value is given as -13%.

As to `CNc1nc(C)c(C(=O)N2CCCCC2CCN2CCOCC2)s1` (stereo not drawn), the “Percent Effect” value came to -13.11%.

Consider `COC(=O)CNC(=O)C1(N(C)Cc2ccccc2)Cc2ccccc2C1`, for which the “Percent Effect” value is listed as -5.057%.

In the case of `CCN1CCN2CCCN(S(=O)(=O)c3ccc(C)cc3C)C2C1=O` (stereo not drawn), the “Percent Effect” value is listed as 0.9872%.

As to `Cc1cc(NC(=O)CCN2CCCC2Cn2cncn2)no1` (stereo not drawn), the “Percent Effect” value is 7.653%.

Consider `CCN1CCCC(O)(CNCc2ccccn2)C1` (stereo not drawn), for which the “Percent Effect” value is listed as -18.44%.

In the case of `Cc1[nH]nc(CCC(=O)NCC2CCN(C3CCCCC3)C2)c1C` (stereo not drawn), the “Percent Effect” value stood at 82.83%.

On to `CC(=O)N1CCCC1c1nccnc1Nc1ncccn1` (stereo not drawn), for which the “Percent Effect” value was 114.6%.

Regarding `O=C(O)C(F)(F)F.O=C(O)C(F)(F)F.c1cnn(CCCO[C@@H]2CN(C3CCOCC3)[C@@H]3CCCO[C@@H]32)c1`, the “Percent Effect” value is recorded as 99.23%.

Regarding `CNC(=O)C(CC(C)C)NC(=O)c1cccc(-c2n[nH]c(C)n2)c1` (stereo not drawn), the “Percent Effect” value is on record as -1%.

As for `O=C(c1ccc(-n2ccnc2)nn1)N1CCCCC1Cn1cccn1` (stereo not drawn), the “Percent Effect” value is on record as -18.3%.

Regarding `CN(Cc1cnn(C)c1)C(=O)NC1CCC(O)CC1` (stereo not drawn), the “Percent Effect” value was 16.63%.

Turning to `NC(=O)C1CCN(c2nccc(-c3c[nH]nc3C3CCCCC3)n2)CC1`, the “Percent Effect” value stood at 81.82%.

For `COc1nc2c(cc1C(=O)N1CCCOC(Cn3cccn3)C1)CCC2` (stereo not drawn), the “Percent Effect” value was 0.1052%.

Turning to `O=C(C1CCC1)N1CCCn2nc(CNc3ncccn3)cc2C1`, the “Percent Effect” value is listed as 131.9%.

`Cc1nc(C)c(COc2ccc(N(C)S(C)(=O)=O)cc2)s1`: the “Percent Effect” value was -26.99%.

For the compound `c1cncc(CCc2nc(C3CC3)nn2-c2ccc3c(c2)OCCO3)c1`, the “Percent Effect” value is -5.22%.
